The list is not random: actives were taken first. Their share in the collection is about 11%.
HPGD inh – blocks human HPGD enzyme activity. Potency, µM, for inactives: at the highest dose activity change, negative = inhibition, actives largely listed as inhibitors. actives 4.3% (n = 150,000). purified HPGD, NADH fluorescence kinetic, PGE2 substrate. P15428. AID 894; further: potency means the concentration at half of the fitted maximal effect
Target sequence (P15428 whole entry, looked up): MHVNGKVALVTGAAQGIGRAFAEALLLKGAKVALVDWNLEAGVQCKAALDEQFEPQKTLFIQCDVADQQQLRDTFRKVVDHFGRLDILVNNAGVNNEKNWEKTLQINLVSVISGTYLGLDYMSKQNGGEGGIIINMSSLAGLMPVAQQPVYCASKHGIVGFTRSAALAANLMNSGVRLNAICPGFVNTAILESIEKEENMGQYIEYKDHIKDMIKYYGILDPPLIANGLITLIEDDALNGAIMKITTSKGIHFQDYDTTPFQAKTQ
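NADH formation kinetics: reaction with 30 uM PGE2 and 1 mM NAD+ (final), 20 nM enzyme, Tris-HCl pH 8 with Tween 20, after 15 min compound preincubation at room temperature. Fluorescence change, last versus first of five reads.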
ALDH1A1 block – inhibitors of human aldehyde dehydrogenase 1A1 | Purified ALDH1A1, NADH fluorescence, propionaldehyde substrate | P00352 | Potency, µM (series often up to 75.3 µM), without a hit: at the highest dose activity, negative = inhibition, hits mostly inhibitors | actives 7.3% (n = 220,000);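 further: potency means the concentration at half of the fitted maximal effect; plate controls were no enzyme wells and a reference inhibitor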
12-hLO inh – inhibitors of human 12-lipoxygenase (ALOX12); P18054; purified 12-hLO, xylenol orange hydroperoxide absorbance; Potency, µM (highest dose often 57.1 µM), for inactives: at the top dose activity change, negative = inhibition, hits mostly inhibitors; actives 0.12% (n = 150,000); active means well fitted curve in the direction sought with a large enough effect; inconclusive means small, poorly fitted or top-dose-only effect, or another doubt; inactive means no such curve, though single readings can be large; an effect the other way counts as inactive or inconclusive; further: potency means the concentration at half of the fitted maximal effect; nearly all actives have a fitted effect of over 55% in size
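Xylenol orange chromogenic assay: hydroperoxide from 12hLO oxidises Fe(II), giving red-shifted Fe(III)-XO absorbance. Conditions: 150 nM enzyme, 40 uM arachidonic acid, 25 mM Hepes pH 7.0, 0.01% Triton X-100, 30 min, room temperature.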
PNC assembly inh – perinucleolar compartment assembly inhibition; AID 2417; PC3M PTB-GFP, PNC prevalence imaging, 16 h; active compounds read low; actives 3.1% (n = 140,000); activity change (PNC), negative = inhibition, % at 10 µM;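 active means readout at or below -70, meaning at least 70% loss of cells showing the perinucleolar compartment, a nuclear body marking cancer cells; inconclusive means readout between -30 and a set limit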;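 further: plate controls were DMSO wells for no effect and camptothecin positive control wells for full effect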
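Read-out is percentage of cells bearing a perinucleolar compartment, from automated 20x imaging of fixed, Hoechst-stained PC3M PTB-GFP cells. Cells were seeded 4 h, then exposed 16 h to compound (23 nl of library stock) in duplicate plates.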
IMPase Li inh – IMPase inhibition in cells with lithium potentiation; CHO-M1 cells, IP1 TR-FRET (IP-One), carbachol + lithium; Potency, µM (series often up to 59.4 µM), without a hit: top-dose activity, negative = IMPase inhibition, most hits filed as inhibitors; actives 0.35% (n = 210,000); AID 1457; active means well fitted curve in the direction sought with a large enough effect; inconclusive means small, poorly fitted or top-dose-only effect, or another doubt; inactive means no such curve, though single readings can be large; an effect the other way counts as inactive or inconclusive;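 further: IP1 builds up when IMPase is blocked and the TR-FRET signal falls; potency means the concentration at half of the fitted maximal effect; plate controls were basal vehicle for no effect and high inhibitor control for full effect; nearly all actives have a fitted effect of over 50% in size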
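CHO cells stably expressing M1 receptor (2000/well) were cultured 16–30 h, then exposed to compounds with a small lithium addition for 30 min at 37C. IP1 was measured by TR-FRET competition; AC50 from Hill fits.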
IMPase inh – membrane-permeable compound that blocks inositol monophosphatase | P97697 | CHO-M1 cells, IP1 accumulation, HTRF TR-FRET ratio | inhibition (IP1 accumulation), % at 46.1 µM | 120,000 tested, under 10 active; active means well fitted curve in the direction sought with a large enough effect in the signal ratio, not every such curve was filed as active; inconclusive means small, poorly fitted or top-dose-only effect, or a change in a side signal; inactive means no such curve, though single readings can be large or run the other way; the % refers to the signal ratio;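 further: cells stimulated with carbachol in lithium chloride buffer; plate controls were DMSO basal wells for no effect and reference inhibitor wells for full effect; higher means more IMPase inhibition seen as more IP1 and lower FRET ratio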
Target sequence (P97697 whole entry, looked up): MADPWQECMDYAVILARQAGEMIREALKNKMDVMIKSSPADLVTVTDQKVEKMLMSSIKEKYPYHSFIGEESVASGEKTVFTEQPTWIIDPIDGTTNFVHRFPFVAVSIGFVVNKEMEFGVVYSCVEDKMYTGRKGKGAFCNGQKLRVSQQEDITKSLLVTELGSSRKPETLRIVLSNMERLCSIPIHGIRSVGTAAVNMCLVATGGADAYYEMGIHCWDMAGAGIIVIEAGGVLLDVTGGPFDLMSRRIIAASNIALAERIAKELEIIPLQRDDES
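Measured: the HTRF emission ratio (665/620 nm) plus the 620 nm donor channel, each fitted to the Hill equation to give AC50. Cells were CHO-M1 given compounds up to 46 uM and a 30 min carbachol stimulation at 37C.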
Active calls of the source: *; ? = inconclusive; . = not tested or not shown; [ ] = remark or other dose. Unless noted, the call rests on the fitted dose curve; in most records, active means well fitted inhibition curve with a large enough effect (not every such curve was filed as active); inconclusive means small, poorly fitted or top-dose-only effect, or another doubt; inactive means no such curve, though single readings can be large or run the other way. Unless noted, on the % scale 0 is the no-effect control and ±100 the full control effect.

SMILES	HPGD inh	ALDH1A1 block	12-hLO inh	PNC assembly inh	IMPase Li inh	IMPase inh
CC(C)C1COc2cc3oc(=O)ccc3cc2O1 (stereo not given)	?	?	-2%	.	5%	.
CCOCC(=O)Nc1cc([N+](=O)[O-])ccc1OC	.	22µM*	.	.	-1%	.
O=S(=O)(c1ccc(Cl)cc1)c1nc(-c2ccccc2Br)oc1N1CCOCC1	.	.	.	.	.	-1
Clc1ccc(Cn2nnc(-c3ccccc3)n2)cc1	-14%	5%	-3%	-100*	12%	14
CCOc1cc(/C=N\NC(N)=O)cc(Br)c1OC(C)C	2%	-3%	0%	-97*	1%	.
NNC(=O)c1ccccc1-n1cccc1	.	?	.	.	2%	.
O=C(c1cc(C(F)(F)F)cc(C(F)(F)F)c1)N1CCC2(CC1)CCN(c1ccccn1)CC2	-30%	-8%	-18%	.	14%	.
Cc1c(N2C(=O)C(=O)/C(=C(/O)c3ccc(Br)cc3)C2c2cccnc2)c(=O)n(-c2ccccc2)n1C (stereo not given)	.	-3%	.	.	8.9µM*	.
Cc1cnc(CNc2cc(-c3ccc(N(C)C)cc3)ncn2)cn1	.	?	.	.	20%	.
CC(=O)NCCNc1cc(-c2ccccc2CN(C)C)ncn1	.	?	.	.	-9%	.
Cc1nnsc1C(=O)NNc1ccc(C(C)(C)C)cc1	.	32µM*	.	.	.	.
C[C@@]1(C(NC(=O)Cc2ccc(C(F)(F)F)cc2)c2ccc(-c3ccccc3)cc2)C[C@H]1C1CCCCC1 (stereo not given in full)	1%	11%	-2%	.	-7%	.
Cc1ccc(NC(=O)c2ccccc2O)cc1	-16%	10%	6%	-100*	3%	-3
COc1ccc(/C=C2/NC(=O)N(Cc3ccccc3F)C2=O)cc1OC	.	?	.	.	-4%	.
CCOC(=O)c1c(C)n(C)c2ccc(OCC(O)Cn3nc(C)cc3C)cc12 (stereo not given)	-7%	3%	-5%	32	8%[38.3 µM]	-1
COc1cccc(Cn2c(=O)cnc3cnc(Oc4ccccc4)nc32)c1	.	-13%	.	.	8%	.
O=C1CCC(C(=O)NCc2cccnc2)N1 (stereo not given)	-9%	8%	1%	-100*	-3%	-4
O=C(O)c1ccc(Sc2nnc(-c3cccc(Br)c3)o2)c([N+](=O)[O-])c1	14µM*	15%	-1%	18	21%[38.3 µM]	-9
COc1cccc(/C=N/Nc2ncnc(Cl)c2N)c1O	-10%	3%	-2%	?	7%	.
O=[N+]([O-])c1ccccc1/C=N/n1c(C2CCCCC2)n[nH]c1=S	16µM*	7.1µM*	-19%	19	21%	2
COc1ccccc1OCCC(=O)OCC(=O)Nc1ccc(Br)cc1	-5%	0%	0%	16	-11%	3
COC(=O)c1ccc(N2C(=O)CC(N(C)CCc3ccc(OC)c(OC)c3)C2=O)cc1 (stereo not given)	-12%	3.5µM*	0%	-119*	-3%[38.3 µM]	-5
Cc1cc2oc(=O)cc(-c3ccccc3)c2c(C)c1-c1sccc1C=O	40µM*	?	-4%[0.00818 µM]	.	13%	.
CN1CCN(c2cnn(-c3ccccc3)c(=O)c2Br)CC1	.	5%	.	.	12%	.
CCCCOC(=O)Nc1ccc(N2CCCCC2)cc1	-24%	-1%	7%	-16	3%[38.3 µM]	10
SMILES	HPGD inh	ALDH1A1 block	12-hLO inh	PNC assembly inh	IMPase Li inh	IMPase inh
COc1ccc2[nH]cc(CCNc3ncncc3-c3ccccc3C(F)(F)F)c2c1	.	-7%	.	.	22%	.
CCN(CC)c1ccc(C=Nc2ccc(C)cc2C)c(O)c1	.	20µM*	.	.	6%	.
CCOC(=O)c1cc(C)n(-c2ccccc2)c1C	.	-1%	.	.	.	.
Cc1cc(C)c2nc(-c3ccccn3)cc(C(=O)Nc3cc(C)on3)c2c1	?	?	7%	-86*	?	-1
O=Cc1cn(-c2ccccc2)nc1-c1ccncc1	.	2.5µM*	.	.	3%	.
O=c1c(-c2cc(F)cc(F)c2)nc2cncnc2n1C1CC1	.	9%	.	.	2%	.
COC(=O)c1ccc(C(NC(=O)OCc2ccccc2)/C(I)=C/[C@@H](C)C(=O)NCc2ccncc2)cc1 (stereo not given in full)	-18%	-11%	0%	.	4%	.
COC(=O)N1C2=C(c3ccccc3[C@@H]1CC(=O)Nc1ccc3cc4ccccc4cc3c1)[C@@H]1C(=O)N(c3ccccc3)C(=O)[C@@H]1[C@H](C)C2	-13%	-5%[13.5 µM]	-5%[11.4 µM]	.	7%	.
CCOC(=O)/C(C#N)=C/c1cc(C)n(-c2ccc(C)cc2)c1C	-14%	11µM*	-9%	-10	16%[38.3 µM]	18
Cc1cccc(Cn2c(O)c(N=NC(=S)Nc3ccccc3F)c3ccccc32)c1	.	?	.	.	0%	.
Clc1ccc(-c2n[nH]c3c2CCC3)cc1Cl	18µM*	?	-30%	9	-5%[38.3 µM]	6
CCn1ncc(/C=C2/SC(=S)NC2=O)c1C	16µM*	-13%	-6%	30	4%	.
Cc1ccc(-n2nnnc2-c2nc3ccccc3s2)cc1	-29%	0%	2%	-134*	-22%	.
S=C(NCCOCCOCCNC(=S)Nc1ccccc1)Nc1ccccc1	.	13µM*	.	.	2%	.
CCCC(=O)Nc1cc(S(=O)(=O)N(CC)CC)ccc1Cl	-24%	13µM*	5%	-19	7%	.
O=C(O)c1ccc(Cl)c(S(=O)(=O)Nc2ccccc2F)c1	-7%	1%	1%	.	.	.
COc1cccc(CNC(=O)c2nnc(Cc3ccc(Cl)cc3)o2)c1	.	.	.	.	.	1
CC[N+](CC)(CCO)CCCN1C(=O)C2CC=C(Cl)CC2C1=O (stereo not given)	-9%	1%	-1%	-81*	13%[38.3 µM]	-2
COc1cccc(/C=N/NC(=O)c2cc3c(OC)c(OC)ccc3[nH]2)c1OC	?	?	-2%	-84*	0%	.
CCN(CC)CCc1nc(-c2ccccc2)no1	-3%	2%[20.9 µM]	2%[25.6 µM]	.	-1%	-2[20.6 µM]
CCOC(=O)CN1C(=O)S/C(=C/C=C/c2ccc(N(C)C)cc2)C1=O	-5%	25µM*	2%	31	3%	.
CCOC(=O)c1sc(NC(=O)c2nc3ncccn3n2)c(C(=O)OC)c1C	.	.	.	.	.	2

Screening results: PubChem, National Center for Advancing Translational Sciences (NCATS)
